Structures are written as SMILES. The panel holds about 83,000 compounds, 20% with a hit somewhere; the sample as a whole holds those more often.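 Compound tested at a single concentration for 48 hours in 96-well plates; a percent growth value below 10 was scored as active.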 Calls of active or inactive are those of the source.

The subject of the experiment is SF-295 CNS. Description: NCI-60 one-dose screen, 48 h (100 = growth as untreated, 0 = no growth, -100 = all killed). To be noted: 10 µM unless noted.
In the case of `COc1ccc(C2=Nc3c(N)ncnc3NC(c3ccc4c(c3)OCO4)C2)cc1` (stereo not given), the growth was 118% (inactive).

Consider `COc1ccc2occ(C3=C(c4c[nH]c5ccccc45)C(=O)N(O)C3=O)c2c1`, for which the growth is 105% (inactive). The figure for `NCCCNc1nc2ccccc2c2c(=O)c3cccc(Cl)c3sc12` is 26.8% (inactive); for `O=c1c2cc(F)ccc2sc2c(NCCN3CCCCC3)nc3ccccc3c12` it is 56% (inactive); for `Cc1ccc2c(c1)Sc1c(ccc3ccccc13)N2` it is 69.8% (inactive). The figure for `CCCCCCCCCCCCCCCCCCOc1ccc(CC(=O)OCC[N+]2(C)CCCC2)cc1` is 90.6% (inactive); for `CC(=O)OC[C@H]1OC(Sc2sc(C(=O)c3ccc(Br)cc3)c(N)c2-c2nc3ccccc3s2)[C@H](OC(C)=O)[C@@H](OC(C)=O)[C@@H]1OC(C)=O` (stereo not given in full) it is 69.6% (inactive); for `O=C(O)c1ccc2c(c1)CCC2` it is 103% (inactive). The same measure for `COc1ccc(-c2[nH]c(=S)n(C(CC3(C)NCC(=O)N3n3c(-c4ccccc4)cc(C)nc3=S)c3ccc(OC)cc3)c(=O)c2Br)cc1` (stereo not given): 61.9% (inactive); for `C[C@H](NC(=O)[C@@H]1CSSC[C@@H](NC(=O)c2nc3ccccc3cc2O)C(=O)NCC(=O)N1C)c1ccccc1`: 77.6% (inactive). Regarding `CCc1ccccc1-n1c(-c2ccc(Cl)cc2)cc(-c2ccc(Cl)cc2)c(C#N)c1=O`, the growth is 89% (inactive). In the case of `COCCc1ccc(OCC(O)CNC(C)C)cc1` (stereo not given), the growth is 101% (inactive).

Consider `COc1ccc(/C=C/c2c(C(=O)/C=C/c3cccs3)c(C)nc3ccccc23)cc1`, for which the growth was 86.3% (inactive).

Take `COc1ccc(-c2nc3c(N)c(CO)c(C)nc3o2)cc1`: the growth is 99.1% (inactive). The figure for `CC(C)C(=O)Nc1n[nH]c2cc(-c3cccc(NS(=O)(=O)C4CC4)c3)ccc12` is 56.3% (inactive). The figure for `COc1ccc(-c2nc3ccc4[nH]ncc4c3c3c2CCCC3)cc1B(O)O` is 56.3% (inactive); for `COc1cc(OC)cc(C2CC(=O)Nc3c2c(C)nn3-c2nc3ccccc3[nH]2)c1` (stereo not given) it is -62.9% (active).

As for `CCOC(=O)c1c2ncccc2n2c(=O)n(-c3ccccc3C)nnc12`, the growth is 105% (inactive). The same measure for `CCN(CCNc1ccc(C)c2sc3ccccc3c(=O)c12)CC(C)(C)O`: -17.6% (active); for `CCCCNC(=O)Oc1ccc2c(=O)c3sc4c(=O)c5ccccc5c(=O)c4c3c(=O)c2c1`: -98.1% (active); for `O=C(NCCCNc1cc(-c2cn(-c3ccccc3)nc2-c2cccc(O)c2)ccn1)c1ccc(F)cc1`: -4.5% (active). As for `CC(C)=C[C@@H]1c2c(c3ccccc3n(C)c2=O)O[C@H]2c3c(c4ccccc4n(C)c3=O)OC(C)(C)[C@@H]12`, the growth was 65.5% (inactive). `CCN1CCN(c2nc(C)cc(NCc3cc(Nc4ccnc5cc(Cl)ccc45)ccc3F)n2)CC1`: the growth was -55% (active). The same measure for `COc1ccc2c(c1)O/C(=C\c1cccc(OCC(=O)Nc3nc4ccccc4s3)c1)C2=O`: 99.7% (inactive); for `Cc1nn(-c2ccccc2)c(Oc2ccc(Cl)cc2)c1/C=N\N=c1/sc2ccccc2n1C`: 101% (inactive); for `COc1cc(C2NC(=O)c3ccccc3N2)ccc1OCCCCCOc1c(OC)cc(C2=NOC(c3cc(OC)c(OC)c(OC)c3)C2)cc1OC` (stereo not given): 24.9% (inactive). Regarding `COc1cc(C2CC(=O)Nc3c2c(C)nn3-c2nc3ccccc3[nH]2)c(OC)c(OC)c1OC` (stereo not given), the growth was 19.8% (inactive). `CC1(C)OC2C(CO[Si](C)(C)C(C)(C)C)OC(n3c(I)c(C#C[Si](C)(C)C)c(=O)[nH]c3=O)C2O1` (stereo not given): the growth was 140% (inactive). On to `CC(=O)N1C(=S)NC(=O)C1Cn1c(-c2ccccc2)nc2ccccc21` (stereo not given), for which the growth is 105% (inactive). The same measure for `COCN1CCC2N(COC)CCC3N(COC)CCC1N23` (stereo not given): 113% (inactive). The figure for `C=CC(=O)Nc1cccc(Oc2nccc(Nc3nnc(C4CC4)s3)n2)c1` is 104% (inactive); for `COc1ccc(N=Nc2ccc(O)c(=O)cc2)cc1` it is 10.2% (inactive); for `C=C1C(=O)O[C@H]2[C@H]1CC/C(COC(=O)C(=O)c1cn(C)c3ccc(OC)cc13)=C\CC[C@@]1(C)O[C@@H]21` it is 10.2% (inactive). The same measure for `COc1cccc(-c2nn(-c3ccccc3)cc2-c2ccnc(NCCNC(=O)Nc3ccccc3)c2)c1`: 54.4% (inactive); for `COC(=O)[C@]12CC[C@@H](C)[C@H](C)[C@@H]1C1=CC[C@@H]3[C@@]4(C)C(C=O)=C[C@@](C)(COC(C)=O)[C@@H]4[C@H](O)C[C@@]3(C)[C@]1(C)CC2`: -30% (active).

The values above are taken from PubChem BioAssay (NCI).
